# Source: PubChem (National Center for Advancing Translational Sciences (NCATS))
# BAZ2B inh: BAZ2B (human) inhibition | AlphaScreen BAZ2B-H3K14Ac peptide displacement | Potency, µM (doses to about 114 µM), for the others: at the top dose activity change, negative = inhibition, hits mostly inhibitors | hit rate 4.4% among 360,000; note: % is set by controls: 0 for no effect and ±100 for the full control effect; nearly all actives have a fitted effect of over 60% in size
#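 Inhibition is scored as reduced AlphaScreen emission. The BAZ2B/b-H3(5-23)K14Ac complex (50 nM each) in PBS pH 7.4, 0.01% Tween-20 meets compound (up to 110 uM) for 30 min at RT before bead addition.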
# HP1b binding inh: inhibitors of HP1-beta chromodomain binding to methylated histone tails. Potency, µM (doses to about 114 µM), for inactives: top-dose activity change, negative = inhibition, hits mostly inhibitors. P83916. AlphaScreen HP1-beta / biotin-H3K9me3 peptide binding. hit rate 0.56% among 390,000; note: nearly all actives have a fitted effect of over 70% in size
#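 AlphaScreen: HP1-beta (50 nM) preformed 30 min with biotin-H3(1-18)K9me3 peptide (50 nM) in PBS pH 7.4, 0.01% Tween-20. Compound added for 30 min at RT, then streptavidin donor/nickel chelate acceptor beads (10 ug/mL) for 30 min.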
# JMJD2A Tudor: JMJD2A Tudor domain (human) inhibition; O75164; AlphaScreen JMJD2A-Tudor / H3K4me3 peptide binding; Potency, µM (top dose mostly 114 µM), for inactives: at the highest dose activity change, negative = inhibition, most hits filed as inhibitors; hit rate 4.4% among 390,000; AID 504339; note: % is set by controls: 0 for no effect and ±100 for the full control effect; nearly all actives have a fitted effect of over 50% in size
# G9a inh: inhibitors of human histone lysine methyltransferase G9a | Q96KQ7 | G9a H3K9 monomethylation, AlphaScreen, 2 h | Potency, µM (series often up to 102 µM), for inactives: top-dose activity, negative = inhibition, hits mostly inhibitors | hit rate 8.8% among 350,000 | AID 504332; note: % is set by controls: 0 for no effect and ±100 for the full control effect; nearly all actives have a fitted effect of over 75% in size
#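 Compounds were preincubated with 20 nM G9a for 15 min, after which biotinylated H3K9 peptide (500 nM) and SAM (20 uM) started a 2 h room-temperature reaction. Monomethylated product was quantified by antibody-based AlphaScreen chemiluminescence.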
# Sfp PPTase inh: Sfp phosphopantetheinyl transferase inhibition. Biochemical Sfp PPTase activity, qHTS. hit rate 3.5% among 310,000. Potency, µM, for inactives: largest response in the series, negative = inhibition, most hits filed as inhibitors. AID 1490. Q9F4F7;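 note: the enzyme is Sfp with the accession as filed and its product quenches rhodamine fluorescence; 0% = enzyme reaction without inhibitor and -100% = no enzyme wells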
#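 Fluorescence-quenching assay: 15 nM Sfp-PPTase preincubated 15 min at room temperature with compound, then 5 uM rhodamine-CoA and 12.5 uM BHQ-2-labelled YbbR peptide added. Fluorescence (ex 525/em 598 nm) read at start and after 30 min; difference gives rate.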
# Numbers without * were called inactive; ? = inconclusive; . = no result shown; [ ] = another dose, or the depositor's remark. Sampled rows, rich in hits. Any-hit rate of the full collection: about 12%. Calls come from the whole dose curve; as a rule, active = well fitted curve in the direction sought with a large enough effect; inconclusive = small, poorly fitted or top-dose-only effect, or another doubt; inactive = no such curve, though single readings can be large; an effect the other way counts as inactive or inconclusive. Potency is the fitted concentration of half-maximal effect.
SMILES,BAZ2B inh,HP1b binding inh,JMJD2A Tudor,G9a inh,Sfp PPTase inh
COc1ccc(N2CCCC2)c(NC(=O)c2ccc(Br)o2)c1,?,?,50µM*,8.9µM*,-11%
CCOC(=O)C1CCCN(C2=NC(=O)/C(=C/c3ccc(OC)cc3OC)S2)C1 (stereo not given),-27%,-20%,-36%,25µM*,45µM*
O=C1NC(c2cccnc2)C(C(=O)c2cccs2)C(O)(C(F)(F)F)N1 (stereo not given),1%,53%,-2%,17%[12.7 µM],7%
O=C(CSc1n[nH]c(-c2ccccn2)n1)Nc1cccc(Cl)c1,5µM*,47%,6.3µM*,?,14%
O=C(NCc1ccco1)c1ccc(N2CCOCC2)c([N+](=O)[O-])c1,-24%,-4%,-24%,?,13%
COc1cccc(C(=O)N2CCN(Cc3ccccc3[N+](=O)[O-])CC2)c1,?,?,22µM*,11µM*,-9%
CCc1ccccc1N(C)C(=O)c1sc2nc3n(c(=O)c2c1C)CCCCC3,-26%,40%,-13%,?,.
CC(NC(=S)Nc1ccc(Cl)cc1Cl)C(c1cccs1)N1CCCC1 (stereo not given),?,?,?,2%[59 µM],18%
CN(C(=O)CC1C(=O)NCCN1Cc1ccc(F)c(F)c1)C1CCCCC1 (stereo not given),-15%,18%,-8%,45µM*,3%
Cc1ccc(CNC(=O)c2ccc3c(=O)n(CCCN4CCCC4=O)c(=S)[nH]c3c2)cc1,-16%,42%,6%,?,3%
O=C(O)c1cnn2c(C(F)(F)F)cc(-c3ccco3)nc12,-32%,20%,20µM*,50µM*,4%
C/C=C\C=C/C(=O)Nc1cccc(C2=NOC3(C2)C[C@H](C(N)=O)N(C(=O)CC)C3)c1 (stereo not given in full),0%,-39%,?,?,13µM*
Oc1ccc(/C=N/Nc2ccnc3cc(Cl)ccc23)c(O)c1O,45µM*,-37%[57 µM],?,22µM*,45µM*
CN(CCO)CCOCCOc1cccc2ccccc12,.,?,10µM*,?,?
O=C(NC1CCCCC1)C1CCCN1C(=O)Nc1ccccc1 (stereo not given),2%,21%,-8%,9%,11%
Cc1cccc(N2NC(=O)/C(=C/c3ccc(-c4ccc(Cl)c(C(=O)O)c4)o3)C2=O)c1,.,?,?,13µM*,-12%
CCOC(=O)c1cnc2ncnn2c1N,-12%,40%,-2%,-31%,8%
O=C(NCC(c1ccco1)N1CCCCC1)C(c1ccccc1)c1ccccc1 (stereo not given),-16%,21%,-11%,19%,6%
O=C(CSc1n[nH]c(-c2ccccc2)n1)Nc1ccc(Br)cn1,2%,37%,-9%,?,16%
CC(=O)NC1CCC(C(=O)O)(c2ccccc2)C1 (stereo not given),-29%,43%,-1%,-26%[12.7 µM],11%
COc1cc(OC)cc(-c2nc3ccccc3c(=O)n2OC(=O)c2ccccc2C)c1,-38%,22%,-11%,2%,17%
CN1CCC(=C(c2ccccc2)c2ccc(Br)cc2)CC1,.,0%,?,.,.
O=C(COC(=O)C1C2CC3OC(=O)C1C3C2)Nc1ccccc1 (stereo not given),7%,7%,-4%,50µM*,11%
O=C(CSc1nnc(-c2cc3ccccc3cc2O)n1Cc1ccco1)c1ccc(F)cc1,-21%,?,?,?,21%
Cn1cc(C(=O)Nc2ccccn2)c(=O)c2ccccc21,5%,12%,1%,26%,14%
SMILES,BAZ2B inh,HP1b binding inh,JMJD2A Tudor,G9a inh,Sfp PPTase inh
CSc1nsc(SC)c1C(=O)Nc1ccc(C)cc1,?,23%,-12%,25µM*,7%
Cc1ccc(C(C)C)c(OCC(=O)Nc2ccc3c(c2)nc(CN2CCCC2)n3C)c1,11µM*,20%,?,45µM*,?
COc1ccc(NC(=O)CSc2nnc(NC(=O)c3ccccc3C(=O)O)s2)cc1,-3%,-6%,50µM*,?,28%
Cc1cc(C(=O)COc2ncnc3sccc23)c(C)n1C,?,-3%,-11%,-13%[59 µM],4%
CC(C)CC(=O)c1c[nH]c(C(=O)NCc2cccs2)c1,-4%,11%,-7%,0.22µM*,12%
COc1ccc(C)cc1N(C(=O)c1snc(C(N)=O)c1N)C(C(=O)NC1CCCC1)c1ccc(F)cc1 (stereo not given),7%,-5%,-23%,14%[59 µM],-3%
c1nc(NCCc2cnc[nH]2)c2ccc(-c3ccc4c(c3)OCO4)cc2n1,.,.,79µM*,.,.
Cc1c(Br)cc(C(=O)NCc2ccco2)c(C)c1C,56µM*,8%,-35%,?,?
Cc1ccccc1-c1cc(N2CCN(C)CC2)ncn1,.,.,.,-8%[0.501 µM],20%
CCC(Sc1nnc(C)s1)C(=O)Nc1nccs1 (stereo not given),-5%,23%,-6%,1%,3%
Cc1ccc([C@@H]2CC=C(C(=O)O)[C@H](c3ccccc3F)N2S(=O)(=O)c2ccc(C)cc2)cc1,3%,39%,-10%,25%[2.33 µM],.
CC(C)c1ccc(CN2CCN(S(=O)(=O)c3ccc(Cl)s3)CC2)cc1,3%,66%,23%,7%[2.33 µM],.
CCOc1ccccc1NC(=O)COc1coc(CN2CCCc3ccccc32)cc1=O,?,-20%,?,50µM*,.
CN(C)S(=O)(=O)c1cc(NC(=O)c2ccc(-n3ccnc3)c([N+](=O)[O-])c2)ccc1Cl,-29%,20%,-27%,45µM*,-24%
O=S(=O)(Cc1noc(-c2ccc(Cl)cc2)n1)Cc1ccco1,?,-2%,-20%,.,4µM*
CC(=O)NC(c1ccc(C)cc1)c1cc(Cl)c2cccnc2c1O (stereo not given),0%,33%,-29%,-1%[59 µM],11%
O=C(Cn1cc([N+](=O)[O-])cn1)Nc1ccc(Cn2cc(Br)cn2)cc1,-38%,20%,-6%,2.2µM*,1%
C=CCSC1=N/C(=C\C=C\c2ccco2)C(=O)S1,10µM*,40µM*,45µM*,7.1µM*,56µM*
O=C(CN1CCCC1)NCc1ccccc1,1%,27%,10%,2%,14%
CC(C)c1nnc(NC(=O)C2c3ccccc3Oc3ccccc32)s1,-7%,-17%,-1%,7%[12.7 µM],-24%
COc1cccc(OC)c1OCC(C)CNCC1CCCO1 (stereo not given),?,71µM*,3.5µM*,?,-19%
COc1ccc(CN(CC2CCCO2)C(=O)c2cc3sccc3n2C)c(OC)c1 (stereo not given),56µM*,-22%,?,?,5%
CCCCn1c(N)c(N(CCOC)C(=O)c2ccco2)c(=O)[nH]c1=O,-1%,30%,-16%,?,.
Cn1cccc1C(=S)N=P(C1CCCCC1)(N1CCOCC1)N1CCOCC1,-28%,?,35µM*,8.9µM*,-28%
CS(=O)(=O)NCCCCCCNS(C)(=O)=O,3%,40%,-8%[11.4 µM],50µM*,6%
CSc1cccc(CNC(=O)CC2C(=O)NCCN2CC(C)(C)C)c1 (stereo not given),-18%,29%,-15%,40µM*,-4%
CC(C)(C)C1CCc2c(sc(NC(=O)c3ccco3)c2C(N)=O)C1 (stereo not given),5%,33%,-15%[11.4 µM],5%[59 µM],0%
